BRCT inh red = qHTS Assay for Inhibitors of BRCT-Phosphoprotein Interaction (Red Fluorophore). Potency, µM (doses to about 76.9 µM), for inactives: at the highest dose activity change, negative = inhibition, hits mostly inhibitors. BRCT-phosphopeptide binding, red fluorescence polarization. AID 892, 2007. hit rate 0.03% among 75,000; note: % is set by controls: 0 for no effect and ±100 for the full control effect
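Fluorescence polarization: 100 nM His-tagged BRCA1 BRCT with 100 nM TAMRA-labelled phospho-BACH1 decapeptide, phosphate buffer pH 7.3 with 150 mM NaCl, DTT, 0.01% Tween 20; 12 min RT. Binding inhibition seen as FP decrease.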
Pol III holo inh = qHTS Assay for Inhibitors of DNA Polymerase III Holoenzyme System; reconstituted DNA polymerase III holoenzyme replication, biochemical; Potency, µM (doses to about 57.1 µM), inactives show at the highest dose activity change, negative = inhibition; hit rate 0.25% among 71,000; AID 603, 2007; note: potency is the fitted concentration of half-maximal effect; % is set by controls: 0 for no effect and ±100 for the full control effect
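Reconstituted *E. coli* holoenzyme (0.35 nM Pol III, 1 nM beta, 154 nM SSB, 2 nM primase) was preincubated with compound for 15 min at RT. Synthesis on 1.4 nM ssM13Gori ran 35 min, then was stopped with PicoGreen/EDTA and read as dsDNA fluorescence.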
BRCT inh green = qHTS Assay for Inhibitors of BRCT-Phosphoprotein Interaction (Green Fluorophore); Breast cancer type 1 susceptibility protein (Homo sapiens), P38398; BRCA1 BRCT-phosphopeptide binding, green fluorescence polarization; Potency, µM (top dose mostly 76.9 µM), without a hit: top-dose activity change, negative = inhibition, actives largely listed as inhibitors; hit rate 0.05% among 75,000;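 note: potency is the fitted concentration of half-maximal effect; plate controls were peptide without protein for full effect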
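Fluorescence polarization: His-tagged BRCT (~35 kDa BRCA1 C-terminus, 250 nM) bound to 100 nM fluorescein-labeled phosphorylated 10-aa BACH1 peptide, pH 7.3 phosphate buffer with DTT and Tween 20. Compounds incubated 12 min at room temperature; inhibition read as lowered polarization.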
Hsp90 Hop PPI = qHTS Assay for Disrupters of an Hsp90 Co-Chaperone Interaction; AID 595, 2007; AlphaScreen TPR2A-His6 binding biotin-Hsp90 C-terminal peptide; hit rate 0.44% among 71,000; Potency, µM (titrated, usually from 57 µM), for inactives: at the highest dose activity change, negative = inhibition; Hsp90 C-terminal peptide / TPR2A (Hop) interaction, human; active = well fitted curve in either direction with a large enough effect; inconclusive = small, poorly fitted or top-dose-only effect, or another doubt; note: potency is the fitted concentration of half-maximal effect; % is set by controls: 0 for no effect and ±100 for the full control effect
Tau fil binding = qHTS Assay for Tau Filament Binding; hit rate 2% among 71,000; recombinant tau filaments, thioflavin S fluorescence, 15 h; filaments grown with octadecylsulfate alongside compound; AID 596, 2007; Potency, µM (titrated, usually from 57.1 µM), for inactives: at the top dose activity change, negative = inhibition;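 note: potency is the fitted concentration of half-maximal effect; % is set by controls: 0 for no effect and ±100 for the full control effect; actives lower thioflavin S fluorescence by blocking filaments or displacing dye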
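Read-out: ThS fluorescence, 450 nm excitation/510 nm emission; lower signal marks blocked filament formation or displaced dye. Tau at 1 uM with 30 uM ODS, 10 uM ThS, 5 mM DTT, 100 mM NaCl, 10 mM HEPES pH 7.4; 15 h, 37 C.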
YjeE inh = qHTS Assay for Inhibitors of YjeE | tRNA threonylcarbamoyladenosine biosynthesis protein TsaE (Escherichia coli (strain … | Potency, µM | hit rate 0.05% among 71,000 | purified YjeE enzyme, qHTS inhibition assay
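Purified YjeE (10 uM) with BODIPY Texas Red-labeled ADP probe (2 uM); compounds pin-transferred, 15 min at room temperature. Binding inhibition read as decreased fluorescence polarization; ADP titration as control.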
Numbers without * were called inactive; i = inactive; ? = inconclusive; . = no result given; ! = not active in a repeat; [ ] = another dose, or the depositor's remark. Compounds with a hit are over-represented: about 2.3% of the library has one in this group of screens. Unless noted, calls come from the whole dose curve; as a rule, active = well fitted curve in the direction sought with a large enough effect; inconclusive = small, poorly fitted or top-dose-only effect, or another doubt; inactive = no such curve, though single readings can be large; an effect the other way counts as inactive or inconclusive.

SMILES	BRCT inh red	Pol III holo inh	BRCT inh green	Hsp90 Hop PPI	Tau fil binding	YjeE inh
Cc1nc2ccc(F)cc2cc1C(=O)NCC1CCCO1 (stereo not drawn)	-2%	0%	-1%	-3%	13µM*	i
COCCNc1nc(C)nc2c1nc(-c1ccccc1)n2CCN(C)C	0%	-3%	-1%	-2%	-9%	i
COc1ccc(/C=C/C2=CC3(C)CC2(C)C(c2ccc(OC)cc2)CC3=O)cc1 (stereo not drawn)	1%[15.4 µM]	.	1%[15.4 µM]	.	.	.
COc1ccccc1CCn1c(=O)c(-c2cccc(Cl)c2)nc2cncnc21	-1%	16%	-1%	-1%	13µM*	i
CO/N=C(\C(=O)N[C@@H]1C(=O)N2C(C(=O)O)=C(CSc3nc(=O)c(O)nn3C)CS[C@@H]12)c1csc(N)n1	1%	40µM*	-1%	-8%	5%	i
CCNc1ncc2nc(C)c(=O)n(Cc3cccc(OC)c3)c2n1	-1%	9%	2%	-1%	0%	i
CC(C)C[C@@H](CC(=O)N[C@@H](CCCN)CC(=O)N[C@@H]1CCNC[C@H]1C(=O)N[C@H](CC(=O)N[C@@H](CCC(=O)O)CC(=O)O)CC(C)C)NC(=O)[C@@H]1CCCC[C@H]1N	.	-5%	.	-13%	-8%	i
c1ccc(-c2nc3nonc3nc2-c2ccccc2)cc1	-1%	5%	-3%	?	?	i
O=C(CSc1nnc2ccccn12)c1ccc(OC(F)F)cc1OC(F)F	0%	-10%	5%	-9%	13µM*	i
c1ccc2c(NC3CCNCC3)nc(-c3ccoc3)nc2c1	-1%	-16%	-1%	-10%	-25%	i
CNc1ncncc1-c1ccc(C(=O)N(C)C)cc1	-1%	-3%	-5%	-7%	6%	i
Cc1ccc(O)c(-c2cc(C(F)(F)C(F)F)[nH]n2)c1	-1%	0%	0%	-3%	-30%	i
COc1ccccc1CN1CCCC2(CCN(C(=O)c3cccn3C)CC2)C1	-1%	-6%	-1%	-6%	8%	i
CC(C)n1c2ccccc2c2nc3ccccc3nc21	-2%	-3%	-1%	32µM*	-23%	i
Nc1c2c(nc3ccccc13)CCCC2	1%	-10%	4%	-3%	44%	i
Fc1ccc(-c2nc3nc4ccccc4nc3n2Cc2ccco2)cc1	2%	-6%	-2%	0%	16µM*	i
Cc1ccc(N=Cc2ccc(O)cc2O)cc1F	0%	0%	-1%	-3%	-30%	i
COc1ccccc1CNc1ncnc2ccc(-c3ccc(N(C)C)cc3)cc12	1%	-5%	-2%	?	2µM*	i
CCCCC/C=C\C/C=C\CCCCCCCC(=O)O	0%	-11%	-4%	2%	?	i
COc1cccc(-c2nccc(NCc3cnc(C)cn3)n2)c1	-2%	-5%	1%	1%	4%	i
Oc1c(-c2cc(-c3ccco3)[nH]n2)ccc2ccccc12	-2%	-6%	0%	?	16µM*	i
CCC(=O)N1c2ccccc2-c2nnc(SC)nc2OC1c1ccc(N(C)C)cc1 (stereo not drawn)	-1%	-1%	-11%	-6%[2.3 µM]	25µM*	i
CC(C)(C)c1ccccc1NC(=O)c1cccnc1	1%	32µM*	-2%	-2%	-5%	i
Cc1ccc2cccc(S(=O)(=O)Nc3ccc4c(c3)OCO4)c2n1	-1%	-12%	-2%	?	7.9µM*	i
COc1ccc2noc3c2c1C(=O)c1ccccc1-3	-10%	482%	3.2µM*	?	i	i
SMILES	BRCT inh red	Pol III holo inh	BRCT inh green	Hsp90 Hop PPI	Tau fil binding	YjeE inh
CC(=O)Nc1ccccc1C=C1c2ccccc2-c2ccccc21	0%[15.4 µM]	-12%[11.4 µM]	-1%[15.4 µM]	-5%[11 µM]	13%[11.4 µM]	i
O=C(O)c1cc(-c2ccco2)nc2ccccc12	-3%	-14%	-4%	-3%	2%	i
Cc1cc(C)n(-c2ncc(-c3ccccc3)nn2)n1	2%	-6%	-1%	?	25µM*	i
CC(=O)C1=C(O)C=C(c2ccco2)CC1c1ccco1 (stereo not drawn)	-1%	-2%	-6%	-14%	20µM*	i
Cc1ccc(S(=O)(=O)N2CCC(C(=O)OC(C)C(=O)NCc3ccc4c(c3)OCO4)CC2)cc1 (stereo not drawn)	-2%	-1%	0%	?	-3%	i
CC(C)C(=O)NC(c1ccco1)c1ccc2cccnc2c1O (stereo not drawn)	0%	-7%	-3%	10µM*	49%	i
CC(C)Oc1ccc(C2c3c(oc4ccccc4c3=O)C(=O)N2CCCN2CCOCC2)cc1 (stereo not drawn)	2%	-1%	-2%	-6%	16µM*	i
C=C1CC23C[C@H]4[C@@H]5[C@@]6(C)C[C@H](OC(=O)c7ccccc7)[C@@H](OC(C)=O)[C@]57[C@@H]2[C@@H](OC(C)=O)[C@H]1[C@@H](O)[C@H]3[C@H]7N4C6	-2%[34.4 µM]	4%[25.6 µM]	-2%[34.4 µM]	-10%[26 µM]	1%[25.6 µM]	i
N=c1c(C(=O)NCc2ccco2)cc2c(=O)n3ccccc3nc2n1CCc1ccccc1	1%	-16%	10%	-11%	0.63µM*	i
Clc1ccc(-c2ccc(-c3nn4c(-c5ccco5)nnc4s3)o2)cc1	-8%	-11%	-2%	-17%	25µM*	i
Fc1ccc(-n2c(-c3ccco3)nc3nc4ccccc4nc32)cc1	0%	-1%	5%	-3%	13µM*	i
Cc1nc(NCCCn2ccnc2)c2ccccc2n1	1%	1%	-3%	-1%	12%	i
c1ccc(-c2nc(NCCCN3CCOCC3)c3ccccc3n2)cc1	-8%	-8%	9%	-2%	5µM*	i
COC(=O)[C@@H]1C[C@H]1[C@@H](NS(=O)(=O)c1ccc(-c2ccccc2)cc1)c1ccccc1	1%	0%	-5%	2%	10%	i
CC[C@]12CCCN3CCc4c(n(c5ccccc45)C(=O)C1)[C@H]32	-1%	.	4%	.	.	.
O=c1c2ccccc2nc(SCc2nc3ccccc3s2)n1Cc1ccco1	-1%	5%	1%	0%	9%	i
CCOC(=O)C1=C(N)n2c(s/c(=C\c3ccco3)c2=O)=C(C(=O)OCC)C1c1ccco1 (stereo not drawn)	2%	0%	6%	-21%	16µM*	i
CC1CCC2C(=O)N3C(CCC(C)C3c3ccc(-c4ccco4)cc3)C(=O)N2C1c1ccc(-c2ccco2)cc1 (stereo not drawn)	-7%[15.4 µM]	.	-2%[15.4 µM]	.	.	.
N#CC1=C(C2CC2)CC(c2ccccc2)C(C#N)=C1N (stereo not drawn)	-4%	0%	12%	3%	40%	i
CCC1(CC)NC(=O)N(CC(=O)Nc2sc3c(c2C(N)=O)CCC3)C1=O	-6%	20µM*	-1%	-10%	32%	i

Screening data from PubChem.
